{
  "source": "PubChem BioAssay (NCI)",
  "note": "The panel holds about 83,000 compounds, 20% with a hit somewhere; the sample as a whole holds those more often.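 Method: cells in 96-well plates; compound added at one concentration; 48 h incubation; percent growth measured; values under 10 scored active.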 Unmarked numbers belong to inactive results. Active and inactive are the calls of the source.",
  "data": [
    {"system": "A498 renal", "assay": "NCI-60 one-dose screen, 48 h (100 = growth as untreated, 0 = no growth, -100 = all killed)", "settings": "10 µM unless noted", "method": "Growth inhibition of the A498 human tumor cell line is measured as a screen for anti-cancer activity. Cells are grown in 96 well plates and exposed to the test compound for 48 hours. Compounds are tested at a single concentration, which is 10^-5 M for most compounds. The reported endpoint is percent growth (GI% or GIPRCNT), where numbers from 0 - 100% represent growth inhibition, and numbers from -100% - 0 represent cell death. For example, a value of 40 represents 60% growth inhibition. A value of 0 means no net growth occurred over the course of the experiment. A value of -40 indicates 40% of cells at the beginning of the experiment died by the end of the experiment. A value of -100 means all cells are dead at the end of the experiment.\nNCI-60 Human Tumor Cell Lines Screen was performed using the standard one-dose NCI protocol, which is described in more detail at https://dtp.cancer.gov/discovery_development/nci-60/default.htm.\nCompounds with GIPRCNT values below 10 were considered active. Activity score was based on GIPRCNT using the following formula: […]\nScore is 0 for GIPRCNT values of 100 or above, 50 for GIPRCNT values of 0, and 100 for GIPRCNT values of -100.", "values": [
      {"smiles": "COc1ccc(NC2=CC(=O)C(C)=C(C)C2=O)cc1", "growth": "84.4%"},
      {"smiles": "Cc1ccccc1NC(=O)/C=C/c1ccc(OCCOc2ccc3c(C)cc(=O)oc3c2)cc1", "growth": "81.3%"},
      {"smiles": "Clc1ccc2oc3c(NCCCN4CCOCC4)c4ccccc4nc3c2c1", "growth": "-2.14% (active)"},
      {"smiles": "CCOC(=O)c1csc(NC(=O)CSc2nc3sc4c(c3c(=O)n2-c2ccc(Cl)cc2)CCCC4)n1", "growth": "88.1%"},
      {"smiles": "O=C1c2c(c3c4cc(Br)ccc4[nH]c3c3ccc4ccccc4c23)C(=O)N1CCO", "growth": "90.6%"},
      {"smiles": "CC(=O)Oc1ccccc1C(=O)Nc1ccc(C(=O)/C=C/c2cccs2)cc1", "growth": "80.7%"},
      {"smiles": "COc1cc(-c2nc3ccc(-c4nnc(SCC(=O)Nc5ccc(C(=O)/C=C/c6ccc(Cl)cc6)cc5)o4)cc3[nH]2)cc(OC)c1OC", "growth": "83.2%"},
      {"smiles": "COC1CCN(Cc2ccc3c(NNC(=O)c4cnccn4)nc4cc(F)ccc4n23)C1", "note": "(stereo not given)", "growth": "30.6%"},
      {"smiles": "COc1cc2nc(-c3ccc(Cl)cc3)cc(OCCCNCC3CCCO3)c2cc1OC", "note": "(stereo not given)", "growth": "47.9%"},
      {"smiles": "OC1CCc2c(-c3ccc4ncnc(N5CCc6cc(F)c(Cl)cc65)c4c3)cncc21", "note": "(stereo not given)", "growth": "-13.1% (active)"},
      {"smiles": "CC(C)(C)Nc1nc2c(OCCc3ccccc3)cccn2c1-c1ccc(O)cc1", "growth": "103%"},
      {"smiles": "COc1ccc(NC2=C(Cl)C(=O)C(C)=C(C)C2=O)cc1OC", "growth": "93.2%"},
      {"smiles": "CCCSc1nc(Nc2ccc(/C(C)=N\\NC(N)=S)cc2)c(C#N)c(-c2ccc(OC)cc2)n1", "growth": "101%"},
      {"smiles": "Nc1cc(-c2c[nH]c3ccc(Cl)cc23)nc2cc(-c3c[nH]c4ccc(Cl)cc34)nn12", "growth": "32.2%"},
      {"smiles": "Fc1ccc(-c2cc3nc(C(Cl)Cl)nc(-c4ccc(Cl)cc4)n3n2)cc1", "growth": "-38.8% (active)"},
      {"smiles": "N/C(=N\\c1nc2c(Br)cccc2s1)C(Br)Br", "growth": "0.53% (active)"},
      {"smiles": "O=c1[nH]c2ccccc2cc1CSc1ccccc1Nc1nccc(-c2ccc(C(F)(F)F)cc2)n1", "growth": "85.5%"},
      {"smiles": "CCN1C(=S)N(c2ccccc2)C2NC(=O)N(/N=C/C=C/c3ccccc3OC)C21", "note": "(stereo not given)", "growth": "95%"},
      {"smiles": "COc1ccc(-c2csc(N/N=C/c3c(-c4ccc(S(C)(=O)=O)cc4)nc4ccccn34)n2)cc1", "growth": "85.9%"},
      {"smiles": "O=C(CSc1nnc(-c2ccc3nc(-c4ccc(Cl)cc4)[nH]c3c2)o1)Nc1ccc(C(=O)/C=C/c2ccc(Cl)cc2)cc1", "growth": "90.1%"},
      {"smiles": "Nc1ncc(-c2ccc3ncnc(N4CCc5cc(F)c(Cl)cc54)c3c2)cc1CO", "growth": "-64% (active)"},
      {"smiles": "CC(C)(C)Nc1nc2c(OCCc3ccccc3)cccn2c1-c1ccc(Cl)cc1", "growth": "56%"},
      {"smiles": "O=C1Nc2ccccc2Oc2ccc(S(=O)(=O)CC3CO3)cc21", "note": "(stereo not given)", "growth": "102%"},
      {"smiles": "O=C(O)CCCCCN1C(=O)/C(=C/c2ccc(O)c(O)c2)SC1=S", "growth": "101%"},
      {"smiles": "CC(C)(O)c1cncc(-c2ccc3ncnc(N4CCc5cc(F)c(Cl)cc54)c3c2)c1", "growth": "-39.6% (active)"},
      {"smiles": "NC(=O)c1cc(-c2ccc3ncnc(N4CCc5cc(F)c(Cl)cc54)c3c2)cnc1N", "growth": "-68.3% (active)"},
      {"smiles": "CCOc1ccc2nc(NC(=O)c3ccc(C(F)(F)F)cc3)sc2c1", "growth": "95.7%"},
      {"smiles": "CS(=O)(=O)c1ccc(-n2cc(/C=C/C(=O)c3ccc(NC(=O)CO[N+](=O)[O-])cc3)c(-c3ccc(Cl)cc3)n2)cc1", "growth": "117%"},
      {"smiles": "COc1cccc(N2CCN(c3ncnc4c3[nH]c3ccc(F)cc34)C[C@@H]2C)c1", "growth": "-23.1% (active)"},
      {"smiles": "CC(C)(C)Nc1nc2c(OCCc3ccccc3)cccn2c1-c1cccc(F)c1", "growth": "-18.9% (active)"},
      {"smiles": "O=C(c1ccc(Cl)cc1)C1[C@H](c2ccc(Cl)cc2)[C@@H](c2ccccc2)NC12C(=O)Nc1ccc(Br)cc12", "note": "(stereo not given in full)", "growth": "59.2%"},
      {"smiles": "CC1=C(C)C(=O)C(Nc2cccc(C(F)(F)F)c2)=C(Cl)C1=O", "growth": "55.2%"},
      {"smiles": "CCCC(=O)NC(c1ccc2c(c1)OC(F)(F)O2)c1cc(C)c2cccnc2c1O", "note": "(stereo not given)", "growth": "6.01% (active)"},
      {"smiles": "CNC(=O)c1cc(-c2ccc(NC(=O)Nc3ccc(N4CCN(C)CC4)c(C(F)(F)F)c3)cc2)nc2cccnc12", "growth": "40.9%"},
      {"smiles": "O=C1Nc2ccc(Cl)cc2/C1=C/c1ccc(OCC(=O)c2ccc(Br)cc2)cc1", "growth": "107%"},
      {"smiles": "Cc1sc2nc(NCc3ccccc3Cl)[nH]c(=O)c2c1C", "growth": "81.3%"},
      {"smiles": "Cc1ccc(C(=O)Nc2cccc(C(F)(F)F)c2)cc1Nc1nc(-c2cnccn2)nc2c1cnn2C", "growth": "53.9%"},
      {"smiles": "CN(C)CCCOc1c2ccc(Cl)cc2nc2c1oc1ccccc12", "growth": "-91.8% (active)"},
      {"smiles": "N#Cc1c(-c2ccc(Cl)cc2)nc(SCc2ccc([N+](=O)[O-])cc2)nc1N1CCNCC1", "growth": "44.7%"},
      {"smiles": "COc1ccc(C(=O)c2cc(C(=O)/C=C/c3c(Cl)cccc3Cl)c3cc(C)ccn23)cc1", "growth": "86.4%"}
    ]}
  ]
}
